Records with an inconclusive call do not appear. A call without a number means that no potency is given here. Active and inactive are the calls of the source. Unless noted, the call rests on the fitted dose curve; in most records, active means well fitted curve in the direction sought with a large enough effect; inconclusive means small, poorly fitted or top-dose-only effect, or another doubt; inactive means no such curve, though single readings can be large; an effect the other way counts as inactive or inconclusive.
Assays:
[1] = Primary qHTS for inhibitors of La Crosse Virus (LACV) - induced cell death in SH-SY5Y cells (AID 1508616); settings: SH-SY5Y LACV cytopathicity rescue, ATP luminescence, 6 d; series mostly up to 4.29 µM;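 further: top concentration of the series differs between compounds; higher means more rescue of cells from virus-induced death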
Summary of the method: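 SH-SY5Y, 6000 cells/well; cpd via pin tool in DMSO; LACV 0.01 MOI; 6 d 37C 5% CO2; ATPLite, 5 min RT; luminescence normalized to ±virus DMSO controls.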

[2] = biological target: Calcium and integrin-binding protein 1 (Homo sapiens) (UniProt Q99828); assay: Primary qHTS for Identification of Calcium Integrin Binding Protein 1 (CIB1) Competitor (AID 1508620); settings: CIB1-GST / FITC-alphaIIb peptide fluorescence polarization; series mostly up to 114 µM;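 further: GST tagged CIB1 binding a fluorescein labelled alphaIIb integrin peptide tracer; top concentration of the series differs between compounds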
Calcium and integrin-binding protein 1 (Homo sapiens), sequence (Q99828 whole entry, looked up): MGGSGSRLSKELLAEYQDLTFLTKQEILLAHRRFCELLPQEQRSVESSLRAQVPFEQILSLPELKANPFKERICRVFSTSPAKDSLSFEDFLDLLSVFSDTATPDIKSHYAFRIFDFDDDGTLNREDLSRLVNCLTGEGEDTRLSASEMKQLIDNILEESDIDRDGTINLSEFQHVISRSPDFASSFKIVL
Summary of the method: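 Fluorescence polarization competition: GST-tagged CIB1 (1 uM final) preincubated with compound 15 min at room temperature, then FITC-labelled alphaIIb peptide (100 nM final) added. After 15 min at room temperature, polarization read at Ex 480/Em 540.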

[3] = A High-Content qHTS Against Drug Library for the Identification of Small Molecules that Inhibit DYT1 Early Onset Primary Dystonia-Associated Cell Pathology (AID 1645839; calls by dose curve); settings: HEK293 Flp-In EGFP-delE TorsinA, punctate imaging, 48 h; series mostly up to 46.1 µM
Summary of the method: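 Cells were seeded and left for 24 h, then dosed with compound alongside tetracycline induction of mutant EGFP-TorsinA. They were incubated for 48 h, fixed in 4% paraformaldehyde, permeabilized and imaged for mislocalization (%pathology) and cell count.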

[4] = biological target: Cytochrome P450 2D6 (Homo sapiens) (UniProt P10635); assay: Cytochrome P450 family 2 subfamily D member 6 (CYP2D6) small molecule antagonists: luciferase biochemical (cell-free) qHTS assay (AID 1645840; active means well fitted curve in the direction sought with a large enough effect in the repeat runs; an effect the other way counts as inactive or inconclusive; further: nearly all actives have a fitted effect of over 55% in size; further: potency means the concentration at half of the fitted maximal effect); settings: P450-Glo CYP2D6 enzyme, luciferin luminescence, 1 h; series mostly up to 57.4 µM
Cytochrome P450 2D6 (Homo sapiens), sequence (P10635 whole entry, looked up): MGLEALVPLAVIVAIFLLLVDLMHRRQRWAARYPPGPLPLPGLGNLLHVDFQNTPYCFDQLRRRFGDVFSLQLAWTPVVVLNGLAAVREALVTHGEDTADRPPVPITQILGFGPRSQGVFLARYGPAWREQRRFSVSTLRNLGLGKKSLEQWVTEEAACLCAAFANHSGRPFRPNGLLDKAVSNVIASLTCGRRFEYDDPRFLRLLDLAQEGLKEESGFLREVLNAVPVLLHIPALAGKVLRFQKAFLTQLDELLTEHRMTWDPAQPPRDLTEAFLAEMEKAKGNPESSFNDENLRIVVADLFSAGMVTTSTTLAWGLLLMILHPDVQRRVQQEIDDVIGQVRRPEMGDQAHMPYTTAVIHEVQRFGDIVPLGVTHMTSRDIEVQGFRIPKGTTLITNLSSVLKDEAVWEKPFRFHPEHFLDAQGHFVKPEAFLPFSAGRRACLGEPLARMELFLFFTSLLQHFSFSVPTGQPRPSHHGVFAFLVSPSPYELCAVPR
Summary of the method: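 P450-Glo CYP2D6 system: proluciferin substrate converted by enzyme to luciferin, read by luminescence proportional to activity. Enzyme-substrate mix with compound 10 min at room temperature, then NADPH regeneration 1 h before detection reagent.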

[5] = biological target: Cytochrome P450 2C9 (Homo sapiens) (UniProt P11712); assay: Cytochrome P450 family 2 subfamily C member 9 (CYP2C9) small molecule antagonists: luciferase biochemical (cell-free) qHTS assay (AID 1645842; active means well fitted curve in the direction sought with a large enough effect in the repeat runs; an effect the other way counts as inactive or inconclusive; further: nearly all actives have a fitted effect of over 55% in size; further: potency means the concentration at half of the fitted maximal effect); settings: P450-Glo CYP2C9 enzyme assay, luciferin luminescence; series mostly up to 57.4 µM
Cytochrome P450 2C9 (Homo sapiens), sequence (P11712 whole entry, looked up): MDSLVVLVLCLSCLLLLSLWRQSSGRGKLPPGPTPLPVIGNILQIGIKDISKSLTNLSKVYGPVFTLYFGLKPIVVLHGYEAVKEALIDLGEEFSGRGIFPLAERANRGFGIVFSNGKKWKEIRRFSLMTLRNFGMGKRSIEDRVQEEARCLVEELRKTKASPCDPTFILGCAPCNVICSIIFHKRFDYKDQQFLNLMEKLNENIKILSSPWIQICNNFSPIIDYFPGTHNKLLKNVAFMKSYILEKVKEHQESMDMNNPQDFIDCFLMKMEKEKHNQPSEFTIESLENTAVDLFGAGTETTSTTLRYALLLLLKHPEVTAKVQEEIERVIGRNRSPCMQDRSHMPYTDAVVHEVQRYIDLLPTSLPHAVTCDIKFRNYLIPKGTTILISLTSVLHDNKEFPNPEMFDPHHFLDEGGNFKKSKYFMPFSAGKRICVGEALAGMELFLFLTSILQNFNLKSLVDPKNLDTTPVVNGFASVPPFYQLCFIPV
Summary of the method: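 P450-Glo CYP2C9 system: proluciferin substrate with enzyme in mix containing 0.4% BSA, 10 min at room temperature, then NADPH regeneration solution added and incubated 1 h at 37C. Detection reagent stopped reaction; luminescence read after 20 min as RLU.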

[6] = Primary qHTS for inhibitors of nuclear receptor binding SET domain protein 2 (NSD2) in an isogenic RCH-ACV NSD2 p.E1099K mutant (9B) (AID 1645876); settings: RCH-ACV NSD2 E1099K (9B) viability, CellTiter-Glo, 72 h; series mostly up to 44.9 µM; further: nearly all actives have a fitted effect of over 70% in size; further: potency means the concentration at half of the fitted maximal effect
[7] = Primary qHTS for inhibitors of nuclear receptor binding SET domain protein 2 (NSD2) in an RCH-ACV wild type WT cells (2C) (AID 1645877); settings: RCH-ACV (leukaemia line) NSD2 WT (2C) viability, CellTiter-Glo, 72 h; series mostly up to 44.9 µM; further: nearly all actives have a fitted effect of over 70% in size
[8] = biological target: Cytochrome P450 3A4 (Homo sapiens) (UniProt P08684); assay: Cytochrome P450 family 3 subfamily A member 4 (CYP3A4) small molecule antagonists: luciferase qHTS assay (AID 1645841; active means well fitted curve in the direction sought with a large enough effect in the repeat runs; an effect the other way counts as inactive or inconclusive; further: nearly all actives have a fitted effect of over 45% in size); settings: P450-Glo CYP3A4 enzyme assay, luciferin luminescence; series mostly up to 57.4 µM
Cytochrome P450 3A4 (Homo sapiens), sequence (P08684 whole entry, looked up): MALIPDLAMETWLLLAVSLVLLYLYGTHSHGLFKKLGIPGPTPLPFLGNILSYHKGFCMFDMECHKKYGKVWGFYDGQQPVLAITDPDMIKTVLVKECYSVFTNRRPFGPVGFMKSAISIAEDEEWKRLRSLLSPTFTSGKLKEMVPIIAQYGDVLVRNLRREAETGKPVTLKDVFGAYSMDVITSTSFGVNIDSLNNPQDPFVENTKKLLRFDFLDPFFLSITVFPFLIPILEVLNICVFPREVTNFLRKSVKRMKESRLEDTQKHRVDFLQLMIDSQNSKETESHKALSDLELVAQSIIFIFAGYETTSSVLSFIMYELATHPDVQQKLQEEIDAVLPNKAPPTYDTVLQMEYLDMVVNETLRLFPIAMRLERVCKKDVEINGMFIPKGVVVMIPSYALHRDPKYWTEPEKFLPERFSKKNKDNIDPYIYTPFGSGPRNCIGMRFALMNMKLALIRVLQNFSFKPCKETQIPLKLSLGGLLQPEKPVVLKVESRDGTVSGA
Summary of the method: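 P450-Glo CYP3A4 enzyme with proluciferin substrate preincubated 10 min with compound at room temperature, then NADPH regeneration 1 h. Luciferin detection reagent added for 20 min; luminescence recorded. Ketoconazole positive control.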

Row | SMILES | outcome [1] | Potency [2] | Potency [3] | Potency [4] | Potency [5] | Potency [6] | Potency [7] | Potency [8]
1 | CC(C)(C)c1cc(C=O)cc(C(C)(C)C)c1O | inactive | inactive | inactive | inactive |  |  |  | 
2 | NS(=O)(=O)c1cc(C(=O)NN2C[C@H]3[C@H]4CCC(C4)[C@H]3C2)ccc1Cl | inactive | inactive | inactive | inactive | inactive |  |  | 
3 | CC(NC(CCc1ccccc1)C(=O)O)C(=O)N1C(=O)N(C)CC1C(=O)O (stereo unspecified) | inactive | inactive | inactive | inactive | inactive | inactive | inactive | 
4 | OC(CCCN1CCCCC1)(c1ccccc1)c1ccccc1 | inactive | inactive | inactive | 138 nM (active) |  |  |  | 
5 | O=C(O)C(=O)Nc1cccc(-c2nn[nH]n2)c1 | inactive | inactive | inactive | inactive | inactive | inactive | inactive | 
6 | CC(=O)O[C@@H]1C(=O)O[C@@H]2[C@H]1OC(=O)[C@@H]2OC(C)=O | inactive | inactive | inactive | inactive | inactive |  |  | 
7 | CCCC(=O)O[C@]1(C(=O)COC(=O)CC)CC[C@H]2[C@@H]3CCC4=CC(=O)CC[C@]4(C)[C@H]3[C@@H](O)C[C@@]21C | inactive | inactive | inactive | inactive | inactive | inactive |  | inactive
8 | Nc1nc(=O)n([C@@H]2O[C@H](CO)[C@@H](O)[C@@H]2F)cc1I | inactive | inactive | inactive | inactive | inactive | 1680 nM (active) |  | 
9 | CCN1CCN(C(=O)N[C@@H](C(=O)N[C@@H]2C(=O)N3[C@@H]2SC(C)(C)[C@H]3C(=O)O)c2ccccc2)C(=O)C1=O | inactive | inactive | inactive | inactive | inactive | inactive | inactive | 
10 | CCc1cc(S(=O)(=O)O)c2cc(C(C)C)cccc1-2 | inactive | inactive | inactive | inactive | inactive |  |  | 
11 | COc1cc(S(N)(=O)=O)cc(C(=O)O)c1OC | inactive | inactive | inactive | inactive | inactive | inactive | inactive | 
12 | COc1c(N2C[C@@H]3CCCN[C@@H]3C2)c(F)cc2c(=O)c(C(=O)O)cn(C3CC3)c12 | inactive | inactive | inactive | inactive | inactive |  |  | 
13 | Nc1nc2ccccc2n1Cc1ccc(F)cc1 | inactive | inactive | inactive | 97.7 nM (active) | inactive |  |  | 
14 | CO/N=C(/C(=O)N[C@@H]1C(=O)N2C(C(=O)OCOC(=O)C(C)(C)C)=C(C)CS[C@H]12)c1csc(N)n1 | inactive | inactive | inactive | inactive | 17400 nM (active) |  |  | 
15 | CNC(=O)c1c(I)c(NC(C)=O)c(I)c(C(=O)O)c1I | inactive | inactive | inactive | inactive | inactive | inactive | inactive | 

Reference: PubChem BioAssay (NCATS)
